# Source: PubChem (National Center for Advancing Translational Sciences (NCATS))
# S2 tox: reduces viability in counter-screen for ATXN expression inhibitors; S2 cells (HEK-293 line with an ATXN2-luciferase reporter) viability, CellTiter-Fluor protease fluorescence, 24 h; Potency, µM (highest dose often 56.7 µM), most hits filed as cytotoxic; 400,000 tested, 0.49% active; AID 651635; note: nearly all actives have a fitted effect of over 40% in size
# DT40 TDP1 CPT: DT40-hTDP1 cell growth loss with CPT. 420,000 tested, 12% active. AID 686979. chicken DT40 Tdp1-/-;hTDP1 cells + 20 nM CPT, ATP luminescence, 48 h. Potency, µM (highest dose often 46.2 µM), without a hit: at the highest dose activity change, negative = growth inhibition, hits mostly inhibitors; note: % is set by controls: 0 for no effect and ±100 for the full control effect; nearly all actives have a fitted effect of over 55% in size
#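 Chicken DT40 Tdp1-/- cells stably complemented with human TDP1 were seeded at 400 cells/well in medium containing 20 nM camptothecin, exposed to pin-transferred compounds, and grown at 37 °C for at least 48 hr. Viability was read as ATP luminescence.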
# TGFb inhibitor: inhibitors of TGF-b signaling; HepG2 CAGA-GFP TGF-b/SMAD3 reporter, GFP fluorescence, 18 h; TGF-beta stimulated, 500 pg/mL final; Potency, µM (top dose mostly 46.1 µM), for the others: at the highest dose activity, negative = inhibition, most hits filed as inhibitors; 410,000 tested, 1.2% active; AID 588855; note: % is set by controls: 0 for no effect and ±100 for the full control effect; nearly all actives have a fitted effect of over 65% in size
#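 HEPG2 CAGA-GFP, 1000 cells/well; 2 h settle, 37 C; cpd via pin tool; TGF-b 500 pg/mL final; 18 h, 37 C; GFP imaging ex488/em500-530; %Activity normalised to -TGF-b and +DMSO controls; CRC fit, curve class.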
# HepG2 tox: HepG2 cytotoxicity, counter-screen for TGF-b inhibitors. HepG2 CAGA-GFP viability, ATP luminescence, 18 h. Potency, µM (top dose mostly 46.1 µM), without a hit: top-dose activity change, negative = cytotoxicity, actives largely listed as cytotoxic. 410,000 tested, 0.76% active. AID 588856
#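 HepG2 CAGA-GFP cells (1000/well, DMEM with 1% FBS) received compound, then TGF-beta at 500 pg/mL final, and were incubated 18 hours at 37 degrees C. Viability was read by CellTiter-Glo luminescence. Media-only wells were set as complete cell-killing and DMSO as no toxicity.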
# TDP1 cell noCPT: qHTS for Inhibitors of human tyrosyl-DNA phosphodiesterase 1 (TDP1): qHTS in cells in absence of CPT; DT40 Tdp1-/- hTDP1 cells, no CPT, ATP luminescence, 48 h; Potency, µM (titrated, usually from 46.2 µM), for inactives: at the highest dose activity change, negative = growth inhibition, most hits filed as inhibitors; 420,000 tested, 15% active; note: % is set by controls: 0 for no effect and ±100 for the full control effect; nearly all actives have a fitted effect of over 55% in size
#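 A cellular qHTS used chicken DT40 cells lacking endogenous Tdp1 but carrying stably transfected human TDP1. Compounds were applied without camptothecin, and cell growth kinetics were judged by ATP-dependent luminescence after ≥48 hr.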
# ATXN2 expr inh: inhibitors of ATXN2 expression. HEK-293 ATXN2-luciferase reporter, luminescence, 24 h. Potency, µM (doses to about 57 µM), for the others: at the highest dose activity change, negative = inhibition, most hits filed as inhibitors. 360,000 tested, 0.72% active; note: % is set by controls: 0 for no effect and ±100 for the full control effect; nearly all actives have a fitted effect of over 55% in size
#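 qHTS (up to 57 uM final) was run with 24 h compound exposure of reporter cells at 37 °C. Each well was multiplexed: SteadyGlo luminescence measured ATXN2-luciferase expression after a fluorogenic Gly-Phe-AFC viability readout (25 uM final).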
# * = called active by the depositor; i = inactive; u = inconclusive; x = no result shown; [ ] = remark or other dose. Hits are enriched below; roughly 17% of the tested compounds scored in any of these assays. Calls come from the whole dose curve; as a rule, active = well fitted curve in the direction sought with a large enough effect; inconclusive = small, poorly fitted or top-dose-only effect, or another doubt; inactive = no such curve, though single readings can be large; an effect the other way counts as inactive or inconclusive. Potency is the fitted concentration of half-maximal effect.
SMILES,S2 tox,DT40 TDP1 CPT,TGFb inhibitor,HepG2 tox,TDP1 cell noCPT,ATXN2 expr inh
O=c1cc(-c2ccc(O)cc2)oc2ccc3ccccc3c12,i,u,u,-59%,16µM*,-85%
Cc1c(Cl)cccc1-n1ncc(C(=O)NCc2cccs2)c1C1CCN(C(=O)OC(C)(C)C)CC1,i,u,-3%,-18%,u,0%
COc1ccc(-c2cc(-c3nc4ccccn4c3NCc3ccccc3)ccc2OC)cc1,7.9µM*,u,u,-15%,u,4µM*
CSc1cccc(NC(=O)CN2C(=O)COc3ccc(Cl)cc32)c1,i,u,-2%,-7%,21µM*,u
CCc1ccccc1NC(=O)C(=O)NCC(c1cccnc1)N1CCN(c2ccccc2F)CC1 (stereo not given),x,u,-4%,-9%,15µM*,x
CCc1ccc(C(=O)OCC(=O)NCCNC(=O)COC(=O)c2ccc(CC)cc2)cc1,i,0%,20%,-3%,-12%,1%
C#CC(C)(CC)NC(=O)c1cc(OC)c(OC)c(OC)c1 (stereo not given),i,5%,16%,-8%,-4%,7%
c1cc2c3c(c1)CCC[N+]3(C1CCCCC1)CCC2,x,u,-25%,-11%,u,x
O=C(NNC(=S)Nc1ccccc1C(F)(F)F)C1CC1,i,1%,9%,-33%,-9%,-2%
CCc1ccc2oc(-c3ccc(C)c(NC(=O)Cc4ccccc4)c3)nc2c1,i,-21%,3%,-1%,-19%,67%
COc1ccccc1/C=C/[C@@H]1C[C@H]2CN(Cc3cccc(Cl)c3)C(=O)[C@]23CCCN13,i,10µM*,u,0%,21µM*,x
Oc1cccc2ccc(/C=C/c3ccccc3Br)nc12,i,6.5µM*,15%,-1%,5.8µM*,0%
O=C(NC(=S)NNC(=O)c1ccco1)c1ccc(F)cc1,i,u,-26%,-1%,16µM*,x
CCn1c(C(=O)NCc2ccccc2C)cc2oc3ccccc3c21,x,2%,x,-29%,u,x
Cc1ccc2sc(N3CCN(C(=O)C4COc5ccccc5O4)CC3)nc2c1C (stereo not given),i,u,2%,5%,u,6%
O=c1ccn([C@@H]2O[C@H](COS(=O)(=O)O)[C@@H](O)[C@H]2O)c(=O)[nH]1,i,5.2µM*,-8%,-8%,4.1µM*,-12%
Cc1ccc(O)c(C(=O)c2cc(C#N)c(=O)n(CC3CCCO3)c2)c1 (stereo not given),i,15µM*,30%,-41%,21µM*,-15%
OCCNc1nnc(-c2ccccc2)c(-c2ccccc2)n1,i,u,-2%,-49%,u,-26%
CCOc1ccccc1NC(=O)CSc1nc2c(oc3ccccc32)c(=O)n1-c1ccc(F)cc1,i,8.2µM*,u,-2%,6.5µM*,12%
CCN(CC)CCC(=O)c1ccc(F)cc1,i,2.9µM*,10%,0%,2.3µM*,1%[11.3 µM]
Cc1cccc(Cn2ncc(Cl)c(Cl)c2=O)c1,x,12µM*,u,-91%,9.2µM*,u
CS(=O)(=O)c1ccc(-c2nnc(NC(=O)c3ccc(S(=O)(=O)N4CCCC4)cc3)o2)cc1,i,0%,u,-13%,6%,-5%
c1ccc(Nc2nc(NCCN3CCOCC3)nc(Nc3ccccc3)n2)cc1,i,u,43%,-42%,u,9%
CCOC(=O)c1sc2nc3c(SCCC(=O)O)cc(C(=O)c4cc(OC)ccc4O)cn3c(=O)c2c1C,u,3.7µM*,-28%,-19%,5.2µM*,x
CCCN(C(=O)COC(=O)c1nc2nc(C)cc(C)n2n1)C1CCS(=O)(=O)C1 (stereo not given),i,14%,-1%,5%,15%,-1%
SMILES,S2 tox,DT40 TDP1 CPT,TGFb inhibitor,HepG2 tox,TDP1 cell noCPT,ATXN2 expr inh
COc1ccc(C(=O)NCc2c(C)nn(Cc3ccccc3)c2C)cc1S(=O)(=O)N1CCOCC1,i,10µM*,0%,-4%,u,x
OCCC1CN(Cc2nc3ccccc3s2)CCN1CCc1ccccc1 (stereo not given),i,u,-12%,-15%,26µM*,-14%
Cc1ccccc1NC(=O)CSc1nc2c(c(=O)n(C)c(=O)n2C)n1C,i,4%,15%,0%,7%,5%
Cc1ccc(Nc2nc(N)nc(CN3CCN(Cc4ccc5c(c4)OCO5)CC3)n2)c(C)c1,u,u,-7%,-27%,u,-12%
Cc1cccc(N2CCN(C(=S)c3ccc4c(c3)OCO4)CC2)c1,i,6.5µM*,-2%,-2%,5.8µM*,-14%
COc1ccccc1C(=O)NC(C)c1cccc2ccccc12 (stereo not given),i,8.2µM*,-18%,-24%,3.7µM*,-10%
COc1ccc(C(=O)/C=C/c2ccc(N3CCCCC3)c([N+](=O)[O-])c2)cc1,u,u,u,-2%,u,-30%
C#Cc1ccc([C@H]2C=C(C(=O)N3CCN(Cc4ccc5c(c4)OCO5)CC3)O[C@@H](OCc3ccc(CO)cc3)C2)cc1,i,u,u,-15%,u,-4%
Cc1ccc2ncc(C(=O)NC(C)c3ccccc3)c(=O)n2c1 (stereo not given),i,u,-8%,-7%,u,0%
CC1(C(=O)Nc2cnc3ccccc3c2)CCN1C(=O)CC(c1ccccc1)c1ccccc1 (stereo not given),u,u,u,-33%,16µM*,u
C/C(=N/NC(=O)c1ccc(C)s1)c1cccc(NC(=O)COc2ccc(Cl)cc2Cl)c1,i,u,11%,9%,u,0%
COc1cc2c(cc1NC(=O)CN(C)Cc1nc3ccccc3c(=O)[nH]1)oc1ccccc12,u,18µM*,-13%,-36%,23µM*,u
[O-][n+]1c2ccccc2[n+]([O-])c2cc(O)ccc21,u,9.2µM*,-2%,-41%,13µM*,-47%
O=C(CSc1ncnc2c1oc1ccccc12)Nc1nc2ccccc2s1,u,u,u,13µM*,u,u
O=C(Nc1c[nH]c(=O)[nH]c1=O)c1ccccc1Cl,i,-2%,-15%,-3%,6%,-13%
c1ccc(-c2nnc3sc(CN4CCc5ccccc54)cn23)cc1,i,21µM*,-3%,-6%,u,-10%
CCCCOc1ccc(C(C)NC(=O)CN2C(=O)CSc3ccc(S(=O)(=O)N4CCOCC4)cc32)cc1 (stereo not given),x,u,u,-37%,23µM*,x
Cc1cccc(OCCn2c(CCNC(=O)C3CCCCC3)nc3ccccc32)c1,x,u,-3%,-11%,u,x
O=C(Nc1ccc(S(=O)(=O)N2CCCC2)cc1)C1CCN(S(=O)(=O)c2ccc(F)cc2)CC1,i,u,-14%,-12%,18µM*,-16%
